# Measured values published in the supplement of paper PMC8728848.
# Many of the other results were omitted from the sample, so the strongest signals are more common in it than they were.
# What was measured:
# Test in all cases: glycan array binding signal (z-score within array); higher = stronger binding
# Conditions in all cases: glycan notation: IUPAC condensed, linker removed
# [1] = biological target: Fuc(a1-2)Gal(b1-3)[Fuc(a1-4)]GlcNAc(b1-2)Man(a1-3)[Fuc(a1-2)Gal(b1-3)[Fuc(a1-4)]GlcNAc(b1-2)Man(a1-3)]Man(b1-4)GlcNAc(b1-4)GlcNAc
# Summary of the method: (§1)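 Columns mapping to the same glycan were averaged after glycan names were converted to IUPAC-condensed notation. The data come from 3228 arrays in the Consortium for Functional Glycomics database, limited to those with an available protein sequence. Binding is reported as a within-array Z-score averaged across arrays of one protein sequence and across linkers.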
# [2] = biological target: Fuc(a1-2)Gal(b1-4)Fuc(a1-3)]GlcNAc(b1-2)Man(a1-3)[Fuc(a1-2)Gal(b1-4)[Fuc(a1-3)]GlcNAc(b1-2)Man(a1-6)]Man(b1-4)GlcNAc(b1-4)GlcNAc
# Summary of the method: as §1
# [3] = biological target: Fuc(a1-2)Gal(b1-4)GlcNAc(b1-3)[Fuc(a1-3)[Gal(b1-4)]GlcNAc(b1-6)]Gal(b1-4)Glc
# Summary of the method: as §1
# [4] = biological target: Fuc(a1-2)Gal(b1-4)GlcNAc6S
# Summary of the method: as §1
# [5] = biological target: Fuc(a1-2)Gal(b1-4)[Fuc(a1-3)]GlcNAc(b1-3)GalNAc
# Summary of the method: as §1
# [6] = biological target: Fuc(a1-2)[Gal(a1-3)]Gal(b1-4)[Fuc(a1-3)]Glc
# Summary of the method: as §1
# [7] = biological target: Fuc(a1-2)[GalNAc(a1-3)]Gal(b1-3)GlcNAc(b1-2)Man(a1-3)[Fuc(a1-2)[GalNAc(a1-3)]Gal(b1-3)GlcNAc(b1-2)Man(a1-6)]Man(b1-4)GlcNAc(b1-4)[Fuc(a1-6)]GlcNAc
# Summary of the method: as §1
# [8] = biological target: Fuc(a1-2)[GalNAc(a1-3)]Gal(b1-4)GlcNAc
# Summary of the method: as §1
# Gal(a1-3)Gal(b1-3)GlcNAc = biological target: Gal(a1-3)Gal(b1-3)GlcNAc
# Summary of the method: as §1
# Gal(a1-4)Gal(b1-4)Glc = biological target: Gal(a1-4)Gal(b1-4)Glc
# Summary of the method: as §1
# [9] = biological target: Gal(a1-4)Gal(b1-4)GlcNAc(b1-2)Man(a1-3)[Gal(a1-4)Gal(b1-4)GlcNAc(b1-2)Man(a1-6)]Man(b1-4)GlcNAc(b1-4)GlcNAc
# Summary of the method: as §1
# [10] = biological target: Gal(b1-3)[Fuc(a1-4)]GlcNAc(b1-2)Man
# Summary of the method: as §1
# Gal(b1-4)Gal = biological target: Gal(b1-4)Gal
# Summary of the method: as §1
# [11] = biological target: Gal(b1-4)GlcNAc(a1-6)Gal(b1-4)GlcNAc
# Summary of the method: as §1
# [12] = biological target: Gal(b1-4)GlcNAc(b1-2)Man(a1-3)[Gal(b1-4)GlcNAc(b1-2)Man(a1-6)]Man(b1-4)GlcNAc(b1-4)GlcNAc
# Summary of the method: as §1
# [13] = biological target: Gal(b1-4)GlcNAc(b1-2)Man(a1-6)Man(b1-4)GlcNAc(b1-4)GlcNAc
# Summary of the method: as §1
# [14] = biological target: Gal(b1-4)GlcNAc(b1-3)Gal(b1-4)Glc
# Summary of the method: as §1
# [15] = biological target: Gal(b1-4)GlcNAc(b1-3)Gal(b1-4)GlcNAc(b1-2)Man(a1-3)[Gal(b1-4)GlcNAc(b1-3)Gal(b1-4)GlcNAc(b1-2)Man(a1-6)]Man(b1-4)GlcNAc(b1-4)GlcNAc
# Summary of the method: as §1
# [16] = biological target: Gal(b1-4)GlcNAc(b1-3)[Fuc(a1-3)GlcNAc(b1-6)]Gal(b1-4)Glc
# Summary of the method: as §1
# Gal3S4S(b1-4)GlcNAc = biological target: Gal3S4S(b1-4)GlcNAc
# Summary of the method: as §1
# Gal3S6S(b1-4)GlcNAc6S = biological target: Gal3S6S(b1-4)GlcNAc6S
# Summary of the method: as §1
# Gal6S(b1-3)GlcNAc = biological target: Gal6S(b1-3)GlcNAc
# Summary of the method: as §1
# [17] = biological target: GalNAc(b1-3)Gal(a1-4)Gal(b1-4)GlcNAc
# Summary of the method: as §1
# GalNAc(b1-3)GlcNAc = biological target: GalNAc(b1-3)GlcNAc
# Summary of the method: as §1
# GalNAc(b1-4)Gal(b1-4)Glc = biological target: GalNAc(b1-4)Gal(b1-4)Glc
# Summary of the method: as §1
# GalNAc3S(b1-4)GlcNAc = biological target: GalNAc3S(b1-4)GlcNAc
# Summary of the method: as §1
# [18] = biological target: GalNAc3S(b1-4)[Fuc(a1-3)]GlcNAc
# Summary of the method: as §1
# GalNAc4S6S(b1-4)GlcNAc = biological target: GalNAc4S6S(b1-4)GlcNAc
# Summary of the method: as §1
# [19] = biological target: GlcNAc(b1-2)Man(a1-3)[GlcNAc(b1-2)Man(a1-6)]Man(b1-4)GlcNAc(b1-4)[Fuc(a1-6)]GlcNAc
# Summary of the method: as §1
# [20] = biological target: GlcNAc(b1-2)[GlcNAc(b1-4)]Man(a1-3)[GlcNAc(b1-4)][GlcNAc(b1-2)Man(a1-6)]Man(b1-4)GlcNAc(b1-4)GlcNAc
# Summary of the method: as §1
binder,measurement,setting,value
"CC1G-11630 (Coprinopsis cinerea), A8P462 (protein) MTTEAKIKLKAVVYWELVFDYDNSSNTGEITQSYTVKISQTSTRSTFASEVSTTTIDTLTKNNQEVDVGASYGAISANVSASWEHSEEVNNMLEKTTQTSTEDTYTVETEETRSYTIGPGGMLSLFQKHFSGPGMHVAFDVFTTDLELAKERTEIDIDVDVEAIRFVREIRVVYTDIMSEAPGDHVREINGKNPDINYGFNGKFVWLVPEQTRKTAQALTNVEFVSQAESDDRYWDLAAGAGGSNRYLIPVYDTNNKDKIYELALWRSDSYITHDKVKAAGWSGTTGDINSGRGGTYLNLVWKTRHAY",glycan array binding signal (z-score),[1],2.22
same,glycan array binding signal (z-score),[2],1.38
same,glycan array binding signal (z-score),[3],-0.581
same,glycan array binding signal (z-score),[4],0.388
same,glycan array binding signal (z-score),[5],0.411
same,glycan array binding signal (z-score),[6],-0.641
same,glycan array binding signal (z-score),[7],-0.174
same,glycan array binding signal (z-score),[8],-0.601
same,glycan array binding signal (z-score),Gal(a1-3)Gal(b1-3)GlcNAc,6.02
same,glycan array binding signal (z-score),Gal(a1-4)Gal(b1-4)Glc,0.088
same,glycan array binding signal (z-score),[9],0.102
same,glycan array binding signal (z-score),[10],2.23
same,glycan array binding signal (z-score),Gal(b1-4)Gal,1.01
same,glycan array binding signal (z-score),[11],-0.631
same,glycan array binding signal (z-score),[12],-0.378
same,glycan array binding signal (z-score),[13],-0.208
same,glycan array binding signal (z-score),[14],-0.507
same,glycan array binding signal (z-score),[15],2.49
same,glycan array binding signal (z-score),[16],-0.538
same,glycan array binding signal (z-score),Gal3S4S(b1-4)GlcNAc,3.27
same,glycan array binding signal (z-score),Gal3S6S(b1-4)GlcNAc6S,2.52
same,glycan array binding signal (z-score),Gal6S(b1-3)GlcNAc,-0.544
same,glycan array binding signal (z-score),[17],0.165
same,glycan array binding signal (z-score),GalNAc(b1-3)GlcNAc,-0.463
same,glycan array binding signal (z-score),GalNAc(b1-4)Gal(b1-4)Glc,1.99
same,glycan array binding signal (z-score),GalNAc3S(b1-4)GlcNAc,-0.609
same,glycan array binding signal (z-score),[18],0.036
same,glycan array binding signal (z-score),GalNAc4S6S(b1-4)GlcNAc,0.25
same,glycan array binding signal (z-score),[19],-0.33
same,glycan array binding signal (z-score),[20],-0.368
